Reference: PubChem BioAssay AID492998 (Southern Research Specialized Biocontainment Screening …, 2010)
Among all 2,300 compounds or so, about 550 (24%) were called active. No rule for the calls is given here. A selection follows. Where a call stands in place of a potency, no number is given. Potency and affinity values are given separately.

Test: Vero E6 cell cytotoxicity, dose response, cytotoxicity control for non-replicating M. tuberculosis project, secondary assay (AID 492998)
Settings: series mostly up to 20 µM

SMILES	outcome
Cc1cc(OCCOCCNCc2ccccc2)ccc1C(C)C	inactive
O=C(OCC#CCSc1nc2ccccc2o1)c1ccco1	inactive
O=C(CCNc1cccc(F)c1)c1cccc([N+](=O)[O-])c1	inactive
C/C(=N\O)c1cc(Cl)ccc1O	inactive
COc1ccc(O)c(C(=O)CC(=O)c2ccc(F)cc2)c1	inactive
O=C(Nc1ccccc1N1CCCC1)c1cccc(F)c1	inactive
CC12CC3CC(C)(C1)CC(C(=O)N1CCCC1)(C3)C2	inactive
CSc1ccc(CNc2ncc(-c3cccc([N+](=O)[O-])c3)n2C)cc1	inactive
COc1cccc(NC(=O)COC(=O)Cc2ccc(Br)cc2)c1	inactive
CC(C)(C)NCC1(CO)SC(N)=NC1=O (stereo not drawn)	inactive
Cc1cc(C)nc(SC2CC(=O)N(c3ccc(C)c(C)c3)C2=O)n1 (stereo not drawn)	inactive
Cc1ccc2nc(C)c3c(c2c1)COC3	inactive
O=C(COc1ccccc1)NC1CCCCC1	inactive
O=C(OCn1nnc2ccccc2c1=O)C1CCCCC1	inactive
Cc1cc2cc(CNC(=O)COc3ccccc3)ccc2n1C	inactive
CC1CC(C)CN(CCOCCSc2ccc(Cl)cc2)C1 (stereo not drawn)	inactive
COc1ccc(Cl)cc1N=Cc1c(O)c2ccccc2oc1=O	inactive
O=C(COC(=O)c1cc(Br)ccc1Cl)NC1CCCC1	inactive
COC(=O)COc1ccc(S(=O)(=O)N2CCN(c3ccccc3F)CC2)cc1	inactive
O=C1/C(=C\c2ccco2)SC(=S)N1c1ccc(O)cc1	inactive
Cc1ccccc1OCCC(=O)OCC(=O)NNC(=O)c1cccs1	inactive
CCSc1ncc(/C=N/Nc2ccc(Cl)cc2)n1C	inactive
O=C(COC(=O)CCc1c[nH]c2ccccc12)Nc1ccc([N+](=O)[O-])cc1	inactive
CCCCOC(=O)C1CCCC(C(=O)OCCCC)N1 (stereo not drawn)	inactive

SMILES	outcome
O=C(COc1ccc2c(c1)CCC2)Nc1ccccn1	inactive
O=C1NC(=O)N(Cc2ccco2)C(=O)/C1=C\c1cccn1CCOc1ccc(Cl)cc1	inactive
O=C1NC(=O)N(Cc2ccc(F)cc2)C(=O)/C1=C\c1ccc([N+](=O)[O-])s1	inactive
OC(CNCCc1ccc(C(F)(F)F)cc1)COc1cccc2ccccc12 (stereo not drawn)	inactive
O=C(COC(=O)c1cc(Cl)ccc1O)c1ccc2c(c1)OCO2	inactive
O=C1CC(Sc2ncccn2)C(=O)N1c1ccccc1C(F)(F)F (stereo not drawn)	inactive
CCOC(=O)c1c(NC(=O)C2COc3ccccc3O2)sc2c1CC(C)(C)NC2(C)C (stereo not drawn)	inactive
CCOC(=O)CCS(=O)(=O)c1nc(-c2ccccc2)cc(C(F)(F)F)n1	inactive
CCOc1ccc2ccccc2c1/C=N/NC(=O)c1ccncc1	inactive
COc1ccc(NC(=O)Nc2ccc(O)c3ccccc23)cc1	inactive
Cc1ccc(S(=O)(=O)/N=C(\CCl)N2CCOCC2)cc1	inactive
Cc1cc(CN(C)C)c(O)c(C2(C)CCCCC2)c1	inactive
CCCCNC(=O)N1CCc2ccccc2C1	inactive
CCOc1ccccc1OC(=O)c1cc2ccccc2oc1=O	inactive
Cc1ccc(NC(=O)C2CC2c2ccccc2)cc1 (stereo not drawn)	inactive
CN(/N=C/c1ccc([N+](=O)[O-])o1)c1ccccc1	inactive
O=c1oc(-c2ccccc2[N+](=O)[O-])nc2ccccc12	inactive
COc1ccc(OC)c(N2C(=O)NC(=O)/C(=C/c3ccc([N+](=O)[O-])s3)C2=O)c1	inactive
CCC(=O)N1CCN(c2cc3c(cc2F)c(=O)c(C(=O)O)cn3CC)CC1	inactive
O=C(COC(=O)c1ccccn1)Nc1cccc(Cl)c1Cl	inactive
CCOC(=O)C1CCCN(Cc2nc(Cc3ccccc3Cl)no2)C1 (stereo not drawn)	inactive
Cc1cc(Br)ccc1OCCCCN1CCC(C)CC1	inactive
CCCCCOc1ccc(CSC2=NCCN2)cc1[N+](=O)[O-]	inactive
CCc1ccc(C(C)NC(=O)C2CCCO2)cc1 (stereo not drawn)	inactive

SMILES	outcome
CC1CCN(S(=O)(=O)c2cccc(C(=O)Oc3ccc([N+](=O)[O-])cc3)c2)CC1	inactive
Cc1ccc(-c2ccc(/C=N/NC(=O)CN3CCOCC3)o2)cc1[N+](=O)[O-]	inactive
O=C(Nc1ccc(S(=O)(=O)N2CCOCC2)cc1)c1ccc([N+](=O)[O-])s1	inactive
COc1cccc(NC(=O)c2ccc(Cn3cc([N+](=O)[O-])cn3)o2)c1	inactive
CCS(=O)(=O)c1ncc(Cl)c(C(=O)Nc2ccc(S(=O)(=O)N3CCC(C)CC3)cc2)n1	inactive
CCN1CCN(Cc2cc(C(C)(C)C)c(O)c(C(C)(C)C)c2)CC1	inactive
O=C(N/N=C/c1ccc(OC(=O)c2cccs2)cc1)c1ccccn1	inactive
COc1cc(C2C3=C(CC(C)(C)CC3=O)OC(N)=C2[N+](=O)[O-])ccc1O (stereo not drawn)	inactive
CC(C)CCNCC(O)CON=C1c2ccccc2-c2ccccc21 (stereo not drawn)	inactive
O=C(O)c1ccc(NS(=O)(=O)/C=C/c2ccccc2)cc1O	inactive
O=C(NNc1ccc([N+](=O)[O-])cc1)c1ccccc1Cl	inactive
CCOc1ccc(NC(=O)CCC(=O)N/N=C/c2ccc([N+](=O)[O-])s2)cc1	inactive
Cc1cccc(NCc2ccc([N+](=O)[O-])s2)c1	inactive
O=C(N/N=C/c1ccc(Br)s1)c1ccccc1[N+](=O)[O-]	inactive
CCCOC(=O)c1ccc(NC(=O)Cc2cccs2)cc1	inactive
CCOC(=O)N/N=C\c1ccc([N+](=O)[O-])s1	inactive
Cc1ccc(C2=N/C(=C\c3cccnc3)C(=O)O2)cc1	inactive
CCOC(=O)c1cc(COc2cc(Cl)cc(Cl)c2)on1	inactive
O=C(c1cc2ccccc2o1)c1nc2c(n1O)CCCCC2	inactive
Nc1cccn2c(-c3ccc(Cl)cc3)cnc12	inactive
CC1(C(=O)OCC(=O)Nc2nnc(-c3ccccc3)o2)CC1(Cl)Cl (stereo not drawn)	inactive
CCOC(=O)C1CCCc2c1[nH]c1c(C(N)=O)cccc21 (stereo not drawn)	inactive
Cc1ccc(Oc2c(C(N)=O)cc([N+](=O)[O-])cc2[N+](=O)[O-])cc1	inactive
COc1cc(/C=C/c2ccc3c([N+](=O)[O-])cccc3n2)ccc1OCC(=O)O	inactive

SMILES	outcome
CCC1CCc2sc(C(=O)NNC(=O)c3ccncc3)cc2C1 (stereo not drawn)	inactive
CN(CCS(=O)(=O)c1ccc(Cl)cc1)Cc1cccnc1	inactive
CC(=O)c1ccc(NC(=O)c2cc(CC(C)C)on2)cc1	inactive
CC(C)(C)Nc1nc(NC(C)(C)C)nc(-n2ccnc2)n1	inactive
O=C(NC(=S)Nc1ccc(F)cc1)C1CCCCC1	inactive
COC(=O)COc1cccc(NC(=O)c2ccc(Cl)cc2)c1	inactive
CCc1ccc(OCC(=O)Nc2ccncc2)c(Br)c1	inactive
Cc1cc(NC(=O)COc2ccccc2)ccc1Cl	inactive
CCc1ccc(NC(=O)C(=O)NNC(=O)COc2cccc(OC)c2)cc1	inactive
O=C(Oc1cccnc1)c1ccc(Cl)c(Cl)c1	inactive
O=C(NNC(=O)c1ncc(Cl)c(Cl)c1Cl)c1ccc(F)cc1	inactive
Cc1cc(Br)ccc1OCC(=O)NNC(=O)C(=O)Nc1ccccc1	inactive
CC(C)c1ccc(OCC(=O)NNC(=O)c2cnccn2)cc1	inactive
Cc1cc(OCC(=O)Nc2ccncc2)ccc1Br	inactive
Cc1cc2cc(CNC(=O)C3CCCC3)ccc2n1C	inactive
O=C(CCC1CCCCC1)NCc1ccc(F)cc1	inactive
Clc1ccc(SCCCCN2CCNCC2)cc1	inactive
O=C(NCC1CCCCC1)c1ccc([N+](=O)[O-])cc1	inactive
CCCCOC(=O)c1ccc(NC(=O)c2nn(C)cc2Br)cc1	inactive
O=C(NCCSc1ccccc1)c1ccc(Br)cc1	inactive
Cc1ccc2cc(/C=N/NC(=O)[C@H](C)NC(=O)OC(C)(C)C)c(Cl)nc2c1	inactive
CN1CC(=O)NC1=NC(=O)C12CC3CC(CC(C3)C1)C2	inactive
CCOC(=O)c1csc(NC(=O)COc2ccc(Cl)cc2Cl)n1	inactive
Cc1cc(Br)ccc1OCCCCN1CCCCC1	inactive

SMILES	outcome
CCOc1ccc(Cn2c(=O)oc3ccccc32)cc1	inactive
CC1C/C(=N/N2C(=O)CSC2=S)CC(C)(C)C1 (stereo not drawn)	inactive
C/C(=N/NC(=O)c1ccncc1)C1=C(O)CC(C)(C)CC1=O	inactive
CC1=C(/C=C/C(C)=N\NC(=O)c2ccncc2)C(C)(C)CCC1	inactive
C=CCNCC(=O)N1N=C(c2ccc3ccccc3c2)CC1c1ccc(OC)cc1 (stereo not drawn)	inactive
CCn1nnc(NC(=O)c2sc3ccccc3c2Cl)n1	inactive
CCn1ccc(C(=O)Nc2cccc(Cl)c2)n1	inactive
CCCc1cc(C(=O)Nc2cccc(C(C)=O)c2)no1	inactive
CC(C)(C)c1ccc(OCCC(=O)OCC(=O)NC2CCCCC2)cc1	inactive
COC(=O)CCC(=O)Nc1sc(Cc2ccccc2)c(C)c1C(N)=O	inactive
COc1ccc(C(CNC(=O)c2cccc(NS(=O)(=O)c3ccc(C)c(F)c3)c2)N2CCCC2)cc1 (stereo not drawn)	inactive
Cc1noc2ncnc(Sc3ccc(Br)cc3)c12	inactive
COC(=O)c1ccccc1Sc1ncnc2onc(C)c12	inactive
CCOC(=O)CNc1ccc(C(=O)OCC)cc1[N+](=O)[O-]	inactive
CC(C)c1ccc(N2C(=O)NC(=O)/C(=C/C=C/c3ccco3)C2=O)cc1	inactive
Brc1ccc(CSc2nnc(-c3ccco3)o2)cc1	inactive
CCCc1ccc(OCc2ccc(C(=O)N/N=C/c3cccnc3)o2)cc1	inactive
O=c1oc(/C=C/c2ccc([N+](=O)[O-])s2)nc2ccccc12	inactive
NC(=O)c1ccc(N=Cc2ccc([N+](=O)[O-])s2)cc1	inactive
CN1C(=O)NC(=O)/C(=C/c2ccc([N+](=O)[O-])s2)C1=O	inactive
Cc1cc(C)n(CC(=O)N/N=C/c2ccc([N+](=O)[O-])s2)n1	inactive
NNC(=O)CNC(=O)C12CC3CC(CC(C3)C1)C2	inactive
